Data on 40 molecules can be found in PubChem BioAssay (NCI).

Compounds without any hit were thinned out: in the full panel of roughly 83,000, 20% have a hit.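 Method: cells in 96-well plates; compound added at one concentration; 48 h incubation; percent growth measured; values under 10 scored active.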 A number with no mark means an inactive call. The source made the active and inactive calls.

This experiment deals with MDA-MB-435 melanoma. In words: NCI-60 one-dose screen, 48 h (100 = growth as untreated, 0 = no growth, -100 = all killed). Conditions: 10 µM unless noted. Here is the method: Growth inhibition of the MDA-MB-435 human Melanoma tumor cell line is measured as a screen for anti-cancer activity. Cells are grown in 96 well plates and exposed to the test compound for 48 hours. Compounds are tested at a single concentration, which is 10^-5 M for most compounds. The reported endpoint is percent growth (GI% or GIPRCNT), where numbers from 0 - 100% represent growth inhibition, and numbers from -100% - 0 represent cell death. For example, a value of 40 represents 60% growth inhibition. A value of 0 means no net growth occurred over the course of the experiment. A value of -40 indicates 40% of cells at the beginning of the experiment died by the end of the experiment. A value of -100 means all cells are dead at the end of the experiment.
NCI-60 Human Tumor Cell Lines Screen was performed using the standard one-dose NCI protocol, which is described in more detail at https://dtp.cancer.gov/discovery_development/nci-60/default.htm.
Compounds with GIPRCNT values below 10 were considered active. Activity score was based on GIPRCNT using the following formula: […]
Score is 0 for GIPRCNT values of 100 or above, 50 for GIPRCNT values of 0, and 100 for GIPRCNT values of -100.
As to `C=COC(=O)CCCCCCCCC`, the growth is 106%.

Turning to `CCCCCCCCCCCC(=O)NCCC[N+](C)(C)CC(=O)[O-]`, the growth was 88.7%.

In the case of `Cc1cc(N/N=C/c2nc(-c3ccc(Br)cc3)oc2C)c2cc(Br)ccc2n1`, the growth is -11.2% (active).

With `CC1(c2ccc(Cl)cc2)OC(=O)CC(=O)O1`, the growth was 106%.

For `COc1ccc(-c2nc3sc(-c4cc(OC)c(OC)c(OC)c4)nn3c2/C=C2/C(=O)Nc3ccc(F)cc32)cc1`, the growth was -28.6% (active).

As to `O=C(NNC(=O)N1c2ccccc2C=Cc2ccccc21)c1ccc2ccccc2c1`, the growth was 103%.

With `CCCCCc1cc[n+](CC(=O)c2ccc([N+](=O)[O-])cc2)cc1`, the growth was 68.2%.

In the case of `C=C1CCC[C@]2(C)CCC[C@H](C)[C@@H](OC(C)=O)[C@@H]3OC(=O)C(=C)[C@@H]3C[C@H]1O2`, the growth was 53.9%.

For the molecule `Oc1ccc2cc(Br)ccc2c1-c1c(O)ccc2cc(Br)ccc12`, the growth was 63.1%.

Regarding `COc1ccc(/C=C2\CN(Cc3cn(CCNc4ccnc5cc(Cl)ccc45)nn3)C/C(=C\c3ccc(OC)c(OC)c3)C2=O)cc1OC`, the growth was -5.87% (active).

In the case of `C=C1CCC2C3(C)COC(c4ccc(N(C)C)cc4)OC3CCC2(C)C1C/C=C1/C(=O)OCC1O` (stereo not given), the growth was 7.31% (active).

For `O=C1c2ccccc2-c2ccccc2C1(Cl)Cl`, the growth is -90.1% (active).

Turning to `S=c1[nH]nc(-c2cc3ccc2CCc2ccc(cc2)CC3)n1C1CC1`, the growth was 97.3%.

On to `O=C1NN(C(=O)c2ccc(Cl)cc2)C(c2ccccc2)=N/C1=C\c1cn(-c2ccccc2)nc1-c1ccccc1`, for which the growth was 71.4%.

On to `C=C1CCC2C(C)(CO)C(O)CCC2(C)C1C/C=C1/C(=O)OCC1Oc1ccccc1C` (stereo not given), for which the growth is 59.3%.

For the molecule `CCN(CC)CCC(CNc1ccnc2cc(Cl)ccc12)c1ccc(Cl)cc1` (stereo not given), the growth was -72.2% (active).

Regarding `COC(=O)C1CCCN1C(=O)[C@@H]1CCCN1C(=O)[C@H](Cc1c[nH]c2ccccc12)NC(=S)Nc1cc(C(F)(F)F)cc(C(F)(F)F)c1` (stereo not given in full), the growth is 45%.

With `CCCN=C1NC(=O)/C(=C/c2nc(-c3ccc(OC)cc3)n3ccccc23)S1`, the growth is 109%.

In the case of `Cc1ccc(S(=O)(=O)/C(=C\c2ccc(Cl)cc2)C(=O)c2ccccc2)cc1`, the growth was 88.7%.

For the molecule `COc1cccc(-c2nc3sccn3c2-c2ccnc(NCCCNS(=O)(=O)c3ccc(F)cc3)c2)c1`, the growth was 19.1%.

With `CCCCCCCCCCCCNC(=O)[C@H]1CSC(c2cc3ccccc3s2)N1` (stereo not given in full), the growth was -94.6% (active).

Turning to `COc1cc2c(cc1OCCCN1CCN(CCCn3c4ccccc4c4ccccc43)CC1)N=C[C@@H]1CCCN1C2=O`, the growth was -80.5% (active).

Consider `COc1ccc(NC(=O)c2cc(OC)c(OC)c(OC)c2)cc1O`, for which the growth is -15.1% (active).

`COP(=O)(OC)/C(=N\NS(=O)(=O)c1ccc(C)cc1)c1ccccc1`: the growth was 106%.

For the molecule `COc1cc(C(=O)/C=C/c2ccc3nc(-c4cc(F)cc(F)c4)sc3c2)cc(OC)c1OC`, the growth was 106%.

As for `CC(C)(C)c1[nH]nc2c1C(c1cc3ccccc3[nH]c1=O)Nc1cc(C(=O)Nc3ccc(Cl)cc3)ccc1N2` (stereo not given), the growth is 35.4%.

Consider `CCO/C=N/C1=C(C#N)C(c2ccc(Cl)cc2)c2c(c3ccccc3n(C)c2=O)O1` (stereo not given), for which the growth was 1.36% (active).

On to `COc1ccc(N2CCN(Cc3cc(C(=O)/C=C/c4c[nH]c5ccccc45)ccc3O)CC2)cc1`, for which the growth is 105%.

As for `CC(C)(C)N1CCC1C(N)=O` (stereo not given), the growth was 103%.

For the molecule `CCN(CC)CCOc1ccc(Cl)c(C)c1`, the growth is 106%.

In the case of `COc1ccc(Nc2nn3c(C)cc(C)nc3c2C(=O)Nc2ccc(C)cc2)c(OC)c1`, the growth was 105%.

For the molecule `O=C1/C(=C/c2ccc(Cl)cc2)CN(Cc2cn(CCNc3ccnc4cc(Cl)ccc34)nn2)C/C1=C\c1ccc(Cl)cc1`, the growth is -98.6% (active).

As to `CC(C)(C)OC(=O)NC(CSCc1ccccc1)C(=O)ON1C(=O)CCC1=O` (stereo not given), the growth is 109%.

In the case of `CC(C)(C)n1cc(-c2ccnc(NCCNS(=O)(=O)c3ccc(F)cc3)c2)c(-c2cccc(O)c2)n1`, the growth was 64.7%.

With `COc1cc([N+](=O)[O-])c2ncccc2c1O`, the growth is 51.8%.

As for `CC12CCCC(CC(=O)c3[nH]c4ccccc4c31)C2` (stereo not given), the growth is -46.9% (active).

As for `Cc1cc(C(C)(C)C)ccc1S`, the growth was 111%.

`C=CCn1cc(-c2nc3ccccc3s2)c2cc(-c3ccc4c5c(cccc35)C(=O)N(CCN3CCNCC3)C4=O)ccc21`: the growth was 90.7%.

As for `C=C[C@@H]1C[C@@H]2Cc3ccccc3N1O2`, the growth is 100%.

For `CCC(=O)OC1=CN2C(=NC(c3ccc(N)cc3)=CC2c2cc(OC)c(OC)c(OC)c2)S1` (stereo not given), the growth was 23.1%.
